Where “and” joins values, the source holds several entries; their conditions need not be identical. Equal entries are not always repeated. The source holds several records for some structures; these can differ, active in one and inactive in another. Calls of active or inactive are those of the source. Unless noted, calls follow the shape of the dose curve; as a rule, active = well fitted curve in the direction sought with a large enough effect in the repeat runs; inconclusive = weak or mixed curves; inactive = no such curve, though single readings can be large; an effect the other way counts as inactive or inconclusive.
What was measured:
[1] = qHTS assay to identify small molecule antagonists of the thyroid receptor (TR) signaling pathway - cell viability counter screen (AID 743064); also: nearly all actives have a fitted effect of over 50% in size; also: potency is read from the fitted curve at half-maximal effect
In short: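 In rat pituitary GH3.TRE-Luc reporter cells co-exposed to compound and 1 nM T3 for 23.5 h, cytotoxicity was assessed with CellTiter-Fluor in the same wells, read by fluorescence.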

[2] = qHTS assay to identify small molecule antagonists of the thyroid receptor (TR) signaling pathway (AID 743065); also: nearly all actives have a fitted effect of over 55% in size; also: potency is read from the fitted curve at half-maximal effect
In short: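 GH3.TRE-Luc rat pituitary cells (two TREs driving luciferase) were dosed with compound, then stimulated with 1 nM T3 (final) for 23.5 h at 37 C. ONE-Glo luminescence was the read-out, with CellTiter-Fluor fluorescence as the cytotoxicity counter-screen.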

[3] = test system: thyroid hormone receptor (rat, GH3 cells); experiment: qHTS assay to identify small molecule agonists of the thyroid receptor (TR) signaling pathway (AID 743066; calls by dose curve)
[4] = target: Estrogen receptor (Homo sapiens) (UniProt P03372); experiment: qHTS assay to identify small molecule antagonists of the estrogen receptor alpha (ER-alpha) signaling pathway (AID 743069; active = well fitted curve in the direction sought with a large enough effect in the signal ratio in the repeat runs, not every such curve was filed as active; inconclusive = weak or mixed curves, or effect the other way; inactive = no such curve, though single readings can be large or run the other way; the % refers to the signal ratio)
In short: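 HEK293 ER-alpha-UAS-bla GripTite cells, held overnight in 2% charcoal-stripped FBS, 5,000 cells/well, preincubated 4 h, then compound plus 17beta-estradiol for 18 h at 37C. Beta-lactamase read by LiveBLAzer B/G FRET substrate, 2 h at room temperature.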

[5] = qHTS assay to identify small molecule antagonists of the estrogen receptor alpha (ER-alpha) signaling pathway - cell viability counter screen (AID 743074; calls by dose curve;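 also: HEK293 cells carrying ER-alpha-UAS-bla reporter stimulated with 17beta-estradiol; nearly all actives have a fitted effect of over 45% in size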)
[6] = target: Estrogen receptor (Homo sapiens) (UniProt P03372); experiment: qHTS assay to identify small molecule agonists of the estrogen receptor alpha (ER-alpha) signaling pathway (AID 743075; calls by dose curve; also: potency is read from the fitted curve at half-maximal effect)
[7] = target: Estrogen receptor (Homo sapiens) (UniProt P03372); experiment: qHTS assay to identify small molecule agonists of the estrogen receptor alpha (ER-alpha) signaling pathway using the BG1 cell line (AID 743079); also: nearly all actives have a fitted effect of over 20% in size; also: potency is read from the fitted curve at half-maximal effect
[8] = qHTS assay to identify small molecule antagonists of the estrogen receptor alpha (ER-alpha) signaling pathway using the BG1 cell line (AID 743080; calls by dose curve;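 also: BG1 cells stimulated with 17beta-estradiol alongside compound; nearly all actives have a fitted effect of over 25% in size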; also: potency is read from the fitted curve at half-maximal effect)
In short: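 BG1Luc4E2, endogenous ER-alpha, 4xERE-luc; 5 d charcoal-stripped FBS, phenol red free; 24 h plating; cpd + 17beta-estradiol 21.5 h, 37 C/5% CO2; CellTiter-Fluor viability 30 min, then ONE-Glo luciferase 30 min RT.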

[9] = qHTS assay to identify small molecule antagonists of the estrogen receptor alpha (ER-alpha) signaling pathway using the BG1 cell line - cell viability counter screen (AID 743081);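 also: compound given together with 17beta-estradiol as the ER stimulus; nearly all actives have a fitted effect of over 45% in size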; also: potency is read from the fitted curve at half-maximal effect
Aromatase (Homo sapiens) = Aromatase (Homo sapiens) (UniProt P11511); experiment: qHTS assay to identify aromatase inhibitors (AID 743083); also: nearly all actives have a fitted effect of over 55% in size; also: potency is read from the fitted curve at half-maximal effect
[10] = qHTS assay to identify aromatase inhibitors - cell viability counter screen (AID 743084);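 also: cells stimulated with testosterone during compound exposure; nearly all actives have a fitted effect of over 55% in size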; also: potency is read from the fitted curve at half-maximal effect
[11] = target: Aryl hydrocarbon receptor (Homo sapiens) (UniProt P35869); experiment: qHTS assay to identify small molecule that activate the aryl hydrocarbon receptor (AhR) signaling pathway (AID 743085); also: nearly all actives have a fitted effect of over 15% in size; also: potency is read from the fitted curve at half-maximal effect;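 as to activation: HG2L7.5c1 human HepG2 liver cells with stably integrated DRE-driven firefly reporter; series mostly up to about 70 µM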
In short: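 AhR agonist activity is inferred from enhanced light output of a DRE-controlled firefly luciferase reporter in HepG2 cells, measured with ONE-Glo following 24 h treatment at 37C.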

[12] = qHTS assay to identify small molecule that activate the aryl hydrocarbon receptor (AhR) signaling pathway - cell viability counter screen (AID 743086); also: nearly all actives have a fitted effect of over 45% in size; also: potency is read from the fitted curve at half-maximal effect
In short: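 HepG2-AhR-luc (HG2L7.5c1) cells, 4000/well, treated 24 h at 37 C with compound; viability measured as CellTiter-Fluor fluorescence after 30 min in the same wells as the luciferase read.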

[13] = target: Peroxisome proliferator-activated receptor gamma (Homo sapiens) (UniProt P37231); experiment: qHTS assay to identify small molecule antagonists of the peroxisome proliferator-activated receptor gamma (PPARg) signaling pathway (AID 743191; calls by dose curve; also: nearly all actives have a fitted effect of over 30% in size; also: potency is read from the fitted curve at half-maximal effect)
In short: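 GeneBLAzer PPARg UAS-bla HEK293H cells, 5 h post-plating, exposed to compounds 17 h at 37C. LiveBLAzer B/G FRET substrate added for 1 h at room temperature; beta-lactamase reporter read by fluorescence intensity.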

[14] = qHTS assay to identify small molecule antagonists of the peroxisome proliferator-activated receptor gamma (PPARg) signaling pathway - cell viability counter screen (AID 743194); also: nearly all actives have a fitted effect of over 55% in size
In short: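 Cytotoxicity counter screen in PPARg-bla HEK293H cells, same wells as reporter assay. Compounds plus 50 nM rosiglitazone (final) for 17 h at 37 C, then viability read by CellTiter-Glo luminescence.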

[15] = qHTS assay for small molecule agonists of the antioxidant response element (ARE) signaling pathway (AID 743202; active = well fitted activation curve with a large enough effect in the signal ratio in the repeat runs, not every such curve was filed as active; inconclusive = weak or mixed curves, or effect the other way; inactive = no such curve, though single readings can be large or run the other way; the % refers to the signal ratio; also: potency is read from the fitted curve at half-maximal effect)
In short: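 ARE-bla HepG2 cells (beta-lactamase reporter under the antioxidant response element), plated 5 hours, then exposed to compounds 16 hours at 37 C. LiveBLAzer B/G FRET substrate added for 2 hours at room temperature; fluorescence intensity read.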

[16] = qHTS assay for small molecule agonists of the antioxidant response element (ARE) signaling pathway - cell viability counter screen (AID 743203; calls by dose curve; also: nearly all actives have a fitted effect of over 55% in size)
In short: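 HepG2 cells carrying ARE-driven beta-lactamase; 2,000 cells/well; 5 hrs plating; compound pinned from DMSO; 16 hrs 37C/5% CO2; CellTiter-Glo added; 30 min RT; luminescence.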

[17] = qHTS assay for small molecule activators of the heat shock response signaling pathway - cell viability counter screen (AID 743209); also: nearly all actives have a fitted effect of over 50% in size
In short: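 Luminescence from CellTiter-Glo, added after the beta-lactamase FRET read, gave the viability signal. Cells were HSE-bla HeLa treated with DMSO-dissolved compounds for 5 h at 37 C following overnight plating.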

[18] = qHTS assay for small molecule activators of the heat shock response signaling pathway (AID 743210; active = well fitted activation curve with a large enough effect in the signal ratio in the repeat runs, with a control signal flat, not every such curve was filed as active; inconclusive = weak or mixed curves; the % refers to the signal ratio; also: series mostly up to about 63 µM)
In short: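 HSE-bla HeLa cells (beta-lactamase reporter under heat shock response elements), plated overnight, then exposed to compounds 5 h at 37 C; LiveBLAzer B/G FRET substrate added, 2.5 h at room temperature, fluorescence intensity read.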

[19] = target: Peroxisome proliferator-activated receptor gamma (Homo sapiens) (UniProt P37231); experiment: qHTS assay to identify small molecule agonists of the peroxisome proliferator-activated receptor gamma (PPARg) signaling pathway (AID 743094; active = well fitted activation curve with a large enough effect in the signal ratio in the repeat runs, not every such curve was filed as active; inconclusive = weak or mixed curves, or effect the other way; inactive = no such curve, though single readings can be large or run the other way; the % refers to the signal ratio)
In short: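 Beta-lactamase FRET fluorescence was the read-out after a 1 h room-temperature substrate step, following 17 h compound treatment at 37C of HEK293H cells expressing a UAS-driven bla reporter responsive to PPARg.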

Measured: Potency

Sequence of Aromatase (Homo sapiens) (P11511 whole entry, looked up): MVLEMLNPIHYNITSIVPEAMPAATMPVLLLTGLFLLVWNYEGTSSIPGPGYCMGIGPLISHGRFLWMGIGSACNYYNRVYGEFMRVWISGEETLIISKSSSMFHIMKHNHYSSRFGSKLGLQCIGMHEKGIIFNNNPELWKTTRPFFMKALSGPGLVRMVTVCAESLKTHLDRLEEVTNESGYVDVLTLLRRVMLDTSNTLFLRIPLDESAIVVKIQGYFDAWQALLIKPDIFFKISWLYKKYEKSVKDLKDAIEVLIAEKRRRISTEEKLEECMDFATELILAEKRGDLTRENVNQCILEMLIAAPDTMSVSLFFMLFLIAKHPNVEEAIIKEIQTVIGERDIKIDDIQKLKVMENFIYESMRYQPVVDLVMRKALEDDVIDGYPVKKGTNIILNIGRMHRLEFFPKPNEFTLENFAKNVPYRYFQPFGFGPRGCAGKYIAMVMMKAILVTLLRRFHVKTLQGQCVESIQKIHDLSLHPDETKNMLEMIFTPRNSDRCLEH
Sequence of Peroxisome proliferator-activated receptor gamma (Homo sapiens) (P37231 whole entry, looked up): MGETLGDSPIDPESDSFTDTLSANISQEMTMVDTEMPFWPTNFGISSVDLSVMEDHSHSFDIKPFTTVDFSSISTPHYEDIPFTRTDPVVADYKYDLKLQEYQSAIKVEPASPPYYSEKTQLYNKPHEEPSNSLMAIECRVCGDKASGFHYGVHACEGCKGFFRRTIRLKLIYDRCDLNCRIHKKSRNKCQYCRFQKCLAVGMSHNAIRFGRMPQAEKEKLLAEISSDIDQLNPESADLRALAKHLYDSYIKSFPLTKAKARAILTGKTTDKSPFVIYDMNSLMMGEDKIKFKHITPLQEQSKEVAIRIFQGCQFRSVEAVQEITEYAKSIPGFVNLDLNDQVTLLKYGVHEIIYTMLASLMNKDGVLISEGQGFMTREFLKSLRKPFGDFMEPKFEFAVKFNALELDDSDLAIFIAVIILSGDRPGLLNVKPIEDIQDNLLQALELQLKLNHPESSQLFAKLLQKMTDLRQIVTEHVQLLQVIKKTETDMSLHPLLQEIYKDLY
Sequence of Estrogen receptor (Homo sapiens) (P03372 whole entry, looked up): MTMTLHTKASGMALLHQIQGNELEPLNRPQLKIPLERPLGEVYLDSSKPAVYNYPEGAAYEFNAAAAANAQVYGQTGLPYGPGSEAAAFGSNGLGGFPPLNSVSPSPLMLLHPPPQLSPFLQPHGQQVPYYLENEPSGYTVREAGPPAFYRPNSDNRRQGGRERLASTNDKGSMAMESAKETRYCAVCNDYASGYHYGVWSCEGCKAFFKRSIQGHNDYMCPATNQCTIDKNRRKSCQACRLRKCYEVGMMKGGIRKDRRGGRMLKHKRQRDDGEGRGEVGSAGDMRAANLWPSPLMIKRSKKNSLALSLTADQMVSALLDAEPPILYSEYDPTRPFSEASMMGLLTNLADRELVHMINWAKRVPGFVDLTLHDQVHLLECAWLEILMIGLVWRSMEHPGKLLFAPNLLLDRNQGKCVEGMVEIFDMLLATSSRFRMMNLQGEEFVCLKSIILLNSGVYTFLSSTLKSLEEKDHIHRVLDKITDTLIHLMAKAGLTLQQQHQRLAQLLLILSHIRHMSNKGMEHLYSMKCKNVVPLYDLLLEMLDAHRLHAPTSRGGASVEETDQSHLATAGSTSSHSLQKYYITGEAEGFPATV
Sequence of Aryl hydrocarbon receptor (Homo sapiens) (P35869 whole entry, looked up): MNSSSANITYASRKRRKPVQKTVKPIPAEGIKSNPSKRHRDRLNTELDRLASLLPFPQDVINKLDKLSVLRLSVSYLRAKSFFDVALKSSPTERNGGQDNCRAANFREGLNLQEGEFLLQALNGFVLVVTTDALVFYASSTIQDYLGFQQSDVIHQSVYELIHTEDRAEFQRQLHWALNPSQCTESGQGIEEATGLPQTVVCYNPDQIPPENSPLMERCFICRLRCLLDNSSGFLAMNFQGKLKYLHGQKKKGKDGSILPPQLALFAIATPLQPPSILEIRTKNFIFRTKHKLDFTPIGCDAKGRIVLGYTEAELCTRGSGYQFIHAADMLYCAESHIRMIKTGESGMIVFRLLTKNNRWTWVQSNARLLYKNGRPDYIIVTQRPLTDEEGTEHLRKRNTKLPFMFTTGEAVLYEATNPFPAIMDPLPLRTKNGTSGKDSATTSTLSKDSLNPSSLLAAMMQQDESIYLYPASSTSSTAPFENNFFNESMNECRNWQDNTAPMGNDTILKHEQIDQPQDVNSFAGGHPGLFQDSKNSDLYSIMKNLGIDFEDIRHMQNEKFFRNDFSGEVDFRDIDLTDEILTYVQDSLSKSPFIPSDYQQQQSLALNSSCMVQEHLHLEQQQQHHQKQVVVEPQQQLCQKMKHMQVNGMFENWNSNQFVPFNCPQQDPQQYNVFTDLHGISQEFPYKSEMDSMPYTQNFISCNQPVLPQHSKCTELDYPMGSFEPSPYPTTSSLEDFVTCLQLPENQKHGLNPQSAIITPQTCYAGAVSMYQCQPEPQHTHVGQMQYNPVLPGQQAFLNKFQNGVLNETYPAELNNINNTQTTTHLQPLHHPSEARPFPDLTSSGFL

CC1COc2ccccc2N1C(=O)C(Cl)Cl (stereo not given)
active: [1] 9.67 µM and 19.3 µM | [2] 8.62 µM and 15.3 µM | [6] 24.5 µM [inconclusive] | [8] 30.6 µM and 68.5 µM | [10] 27.3 µM | [13] 24.5 µM | [15] 19.3 µM and 27.3 µM
17.2 µM (active) and inactive: [11]
61 µM (active) and inactive: Aromatase (Homo sapiens)
not listed: [19]
inactive: all other assays above

O=C(Cl)c1c(Cl)c(Cl)c(C(=O)Cl)c(Cl)c1Cl
not listed: [11] | [13]
inactive: all other assays above

OC1CCCC1
not listed: [13] | [16]
inactive: all other assays above

O=[N+]([O-])c1cccc(Cl)c1
inactive: all assays above

Nc1cc(-c2ccncc2)c[nH]c1=O
not listed: [11] | [13] | [15]
inactive: all other assays above

COC(=O)c1ccccc1O
23.7 µM (active) and inactive: [7]
not listed: [13] | [18] | [19]
inactive: all other assays above

O=[N+]([O-])C(CO)(CO)CO
active: [15] 33.9 µM and 21.7 µM
not listed: [11] | [13]
inactive: all other assays above

OC[C@@H](O)[C@@H](O)[C@H](O)[C@@H](O)CO
not listed: [11] | [16]
inactive: all other assays above

Nc1c(S(=O)(=O)O)cc(Br)c2c1C(=O)c1ccccc1C2=O
inactive and 61.1 µM (active): [1]
active: [9] 27.3 µM | [10] 34.4 µM | [11] 31.3 µM and 30.6 µM | [12] 24.3 µM | [15] 27.9 µM
not listed: [13]
inactive: all other assays above

C=CC(=O)OCCCCCCCC(C)C
not listed: [16]
inactive: all other assays above

NCCc1ccc(O)c(O)c1
active: [1] 27.4 µM | [2] 48.7 µM | [10] 27.4 µM | [15] 109 nM and 376 nM
inactive and 54.6 µM (active): [9]
not listed: [7] | [8] | [18]
inactive: all other assays above

O=C(c1ccc(O)cc1)c1ccc(O)cc1O
active: [6] 11.1 µM [inconclusive] and 21.9 µM [inconclusive] | [7] 5.5 µM and 9.69 µM | [11] 24.3 µM
not listed: [4] | [13] | [15] | [16]
inactive: all other assays above

NC(=O)/N=N/C(N)=O
not listed: [5] | [13] | [18]
inactive: all other assays above

Cc1ccc(N)c(S(=O)(=O)O)c1
not listed: [4] | [6] | [7] | [8] | [11]
inactive: all other assays above

CC1=C(CC(=O)O)c2cc(F)ccc2/C1=C\c1ccc(S(C)=O)cc1 (stereo not given)
not listed: [4] | [6] | [7] | [8] | [11] | [13] | [15] | [16]
inactive: all other assays above
